TRPV1 PAM = enhances activation of the human vanilloid receptor TRPV1 | TRPV1-expressing cells, Fluo-8 calcium influx, capsaicin EC20 potentiation | Q8NER1 | 0.02% of 320,000 active | potentiation, % at 8.33 µM | AID 540277; in the data active = potentiation above about 80%; inconclusive = between about 30% and that limit; also: 0% is about no effect
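TRPV1-expressing cells were cultured overnight at 35.5C and loaded with Fluo-8 calcium dye for 40 to 90 min at room temperature. After a 10 s baseline, compound was added and calcium influx was read kinetically for 3 min (ex 480/em 520 nm).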
uPA generation = inhibitors of cell surface uPA generation | AID 540303 | Potency, µM (highest dose often 38.3 µM), for inactives: at the top dose activity change, negative = inhibition, most hits filed as inhibitors | cell surface uPA generation assay, qHTS | 0.31% of 330,000 active; active = well fitted inhibition curve with a large enough effect; inconclusive = small, poorly fitted or top-dose-only effect; inactive = no such curve, though single readings can be large or run the other way; tested in mouse RAW 264.7 cells; also: potency is read from the fitted curve at half-maximal effect; % is scaled to controls: 0 for no effect and ±100 for the full control effect; nearly all actives have a fitted effect of over 55% in size
RORg inh = ROR gamma (mouse) transcription inhibition. P51450. Drosophila S2 Gal4-RORgamma UAS-luciferase reporter, 20 h. Potency, µM (top dose mostly 53.6 µM), without a hit: at the highest dose activity change, negative = inhibition, actives largely listed as inhibitors. 5.4% of 310,000 active. AID 2551; also: potency is read from the fitted curve at half-maximal effect; % is scaled to controls: 0 for no effect and ±100 for the full control effect; nearly all actives have a fitted effect of over 60% in size
Target sequence (P51450 whole entry, looked up, the tested form may be a part): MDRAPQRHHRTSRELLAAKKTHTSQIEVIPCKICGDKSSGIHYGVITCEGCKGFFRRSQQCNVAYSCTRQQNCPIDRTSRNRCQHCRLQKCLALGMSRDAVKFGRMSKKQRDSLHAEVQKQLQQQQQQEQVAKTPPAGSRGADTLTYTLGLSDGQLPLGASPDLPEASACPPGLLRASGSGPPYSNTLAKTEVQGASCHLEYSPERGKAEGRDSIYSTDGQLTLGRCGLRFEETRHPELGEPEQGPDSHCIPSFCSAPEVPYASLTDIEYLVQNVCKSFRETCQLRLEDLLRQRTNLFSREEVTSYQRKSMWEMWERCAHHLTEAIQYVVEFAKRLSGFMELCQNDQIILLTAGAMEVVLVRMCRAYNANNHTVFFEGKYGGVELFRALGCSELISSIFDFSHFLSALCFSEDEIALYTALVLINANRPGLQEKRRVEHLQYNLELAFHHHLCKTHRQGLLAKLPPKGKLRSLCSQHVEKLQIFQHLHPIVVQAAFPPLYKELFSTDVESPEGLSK
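Luciferase reporter read in Schneider cells carrying Gal4-RORγ (mouse) and UAS-Photinus luciferase; cells given compound 1 h before 700 uM copper sulfate induction, then incubated 20 h at ambient temperature.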
VP16 counter = Gal4-VP16 reporter inhibition counter-screen; Drosophila S2 Gal4-VP16 UAS-luciferase, luminescence, 20 h; 3.5% of 310,000 active; Potency, µM (highest dose often 53.6 µM), inactives show top-dose activity, negative = inhibition, actives largely listed as inhibitors;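 also: Gal4-VP16 expression switched on by copper sulfate through the metallothionein promoter; potency is read from the fitted curve at half-maximal effect; % is scaled to controls: 0 for no effect and ±100 for the full control effect; nearly all actives have a fitted effect of over 50% in size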
TRPV1 ag = human TRPV1 agonism. Q8NER1. TRPV1-expressing cells, Fluo-8 calcium influx, agonist mode. activation, % at 8.33 µM. 0.19% of 320,000 active. AID 540275; in the data active = activation above about 80%; inconclusive = between about 30% and that limit; also: 0% is about no effect
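Fluo-8 calcium influx in TRPV1-expressing cells, kinetic read (ex 480/em 520 nm). Compound added and read 3 min for agonist activity, followed by capsaicin at EC20 final and 2 min further read for enhancement.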
Starred values were filed as active, the others as inactive; ? = inconclusive; . = no result given; [ ] = another dose, or the depositor's remark. Shown are actives, neighbours in structure and some others; about 5.8% of the full set was active somewhere. Unless noted, calls follow the shape of the dose curve; as a rule, active = well fitted curve in the direction sought with a large enough effect; inconclusive = small, poorly fitted or top-dose-only effect, or another doubt; inactive = no such curve, though single readings can be large; an effect the other way counts as inactive or inconclusive.

SMILES	TRPV1 PAM	uPA generation	RORg inh	VP16 counter	TRPV1 ag
O=S(=O)(c1ccccc1)N1CCN(C(=S)Nc2ccccc2)CC1	-13	-4%	-15%	-5%	7
CCCn1c(N)c(C(=O)CSc2nc3ccccc3c(=O)n2Cc2ccccc2)c(=O)[nH]c1=O	9	-1%	5µM*	?	11
CCCCN(Cc1nc2ccccc2c(=O)[nH]1)C(=O)c1nn(C)c(=O)c2ccccc12	-2	0%	.	.	1
O=C1c2cc(O)cc(O)c2OC[C@@H]1c1ccc(O)c(O)c1	.	.	1%	-3%	.
O=C(COc1ccc(Cl)cc1)N1CCN(C(=O)c2cccs2)CC1	-10	-7%	7.1µM*	18µM*	11
Cc1nn(-c2nc3ccccc3[nH]2)c(=O)c2ccccc12	-7	-18%	0.18µM*	0.32µM*	8
CCOc1ccccc1NC(=S)NCc1cccn1C	1	3%	11µM*	20µM*	-5
Cc1nc(NC(=O)/C=C/c2ccccc2)sc1C(=O)Nc1ccccc1Cl	-5	5%	16µM*	?	2
c1ccc(-c2ccc(-c3cn4c(n3)CCC4)cc2)cc1	-16	-10%	?	11µM*	?
COc1ccc2c(c1)C(=O)CC(c1ccc(OC)c(OC)c1)O2 (stereo unspecified)	1	?	2%[1.91 µM]	-7%	1
CC1(NC(=O)Cn2cc(C(F)(F)F)ccc2=O)CCS(=O)(=O)C1 (stereo unspecified)	9	9%	.	.	0
Cc1cc2cc(CNC(=S)Nc3ccc(OC(F)(F)F)cc3)ccc2n1C	4	-1%	-35%	18%	4
CC(=O)Nc1ccc(-c2nc3ccc(Cl)cc3[nH]2)cc1	.	.	-40%	-30%	.
CCCC[C@@H](CNC)NC[C@H](NCCCCC1CCCCC1)C(C)C	-1	?	16µM*	?	1
O=C(N/N=C/c1ccco1)c1cc(-c2ccc(Cl)s2)[nH]n1	6	-26%	7%	0%	-3
CC1=C2[C@@H]([C@H](C)CC[C@H]2/C=C(\C)C(=O)O)[C@H](O)C1	.	.	18%	10%	.
Cc1ccc(NC(=O)c2ccc3c(c2)OCCO3)cc1C	-30	-3%	5µM*	?	85*
COc1ccc(-c2n[nH]c(=S)n2/N=C/C=C\c2ccccc2OC)cc1	-6	-2%	3.5µM*	?	3
Cc1ccc(O)c(/C=N/NC(=O)c2[nH]ncc2Br)c1	18	10%	1.3µM*	1.3µM*	13
Cc1ccc(NC(=S)NCCN(C2CCCCC2)C2CCCC2)cc1	8	-3%	11µM*	-6%[10 µM]	21
Cc1cc(C)n(-c2nc(NC(C)(C)C)nc(NC(C)(C)C)n2)n1	-11	1%	2µM*	?	10
Cc1nc2cnc(Oc3ccccc3)nc2n(Cc2cccs2)c1=O	.	.	12%	-2%	.
COc1ccc(-c2nc3ccccc3c(=O)n2O)cc1	-1	-23%	13µM*	?	-3
CC(=O)NC(=S)Nc1ccc(S(=O)(=O)Nc2ncccn2)cc1	5	3%	-9%	-9%	3
O=C1CC(Sc2nnc(-c3ccccc3O)o2)C(=O)N1c1ccccc1 (stereo unspecified)	-6	-22%	?	?	?
SMILES	TRPV1 PAM	uPA generation	RORg inh	VP16 counter	TRPV1 ag
CC(=O)OCON[N+]([O-])=NC(C)C	.	.	0%	28%	.
O=C(Nc1ccccc1)Nc1sccc1-c1nc2ccccc2s1	0	1%	7.9µM*	4%	15
O=c1c2ccccc2nc(-c2ccco2)n1Cc1ccccc1	-15	.	19%	?	7
COc1cc(OC)cc(C(=O)N(Cc2ccco2)c2c(N)n(Cc3ccccc3)c(=O)[nH]c2=O)c1	.	-16%	.	.	.
Cc1ccc(C(=O)CN2/C(=C(\O)c3ccccc3)C(=O)c3ccccc3S2(=O)=O)c(C)c1	13	-8%	13µM*	?	-3
O=C1C(Nc2ccccc2)=CC(=O)c2ncccc21	.	.	3.2µM*	4.5µM*	.
COc1cc(NC(=O)C(C)Oc2ccccc2)c(OC)cc1NC(=O)c1ccccc1 (stereo unspecified)	-10	6%	39%	-9%	?
COc1ccccc1-c1cc(C(=O)N/N=C/c2ccc(C)s2)c2ccccc2n1	13	-9%	2.8µM*	4.5µM*	0
Fc1ccc(Br)cc1C1C=C(c2ccc(Br)s2)Nc2ncnn21 (stereo unspecified)	-19	0%	35µM*	3%[0.365 µM]	?
CCN(CC)S(=O)(=O)c1ccc(C(=O)Nc2ccc(OCC(=O)N3CCOCC3)cc2)cc1	18	2%	26%	17%	1
O=C(Nc1ccccc1N1CCOCC1)c1ccc(F)c(S(=O)(=O)N2CCOCC2)c1	9	-4%	.	.	-3
CC(C)Oc1ccccc1NC(=O)CSc1nccn1C	-4	6%	-7%	-2%	2
Cc1nn(C)c(C)c1N1C(=O)c2cccc3c(Br)ccc(c23)C1=O	?	-4%	?	-31%	0
CC1=NN(C(N)=S)C(=O)C1N=Nc1ccc(F)cc1 (stereo unspecified)	14	-2%	1µM*	1.3µM*	-5
Cc1oc(-c2ccccc2Cl)nc1CN1CCCCC1c1cccnc1 (stereo unspecified)	30	9%	-18%	10%	8
CC(=O)N1CCN(c2ccc(NCc3ccco3)cc2)CC1	7	4.5µM*	.	.	1
CCCn1c(NC(=O)c2ccc(Br)cc2)nc2ccccc21	15	.	1µM*	1.3µM*	-6
COc1cc2c(cc1NC(=O)COC(=O)Cn1cnc3ccccc31)oc1ccccc12	16	-4%	2µM*	3%[0.365 µM]	-6
COc1ccc(NS(=O)(=O)c2ccc(O)c(C(=O)OCC(=O)NC(C)C3CC4CCC3C4)c2)cc1 (stereo unspecified)	-8	-4%	?	-4%	-3
CC(C)(C)OC(=O)NCCCCC1=CC2=CC(=O)C(C)(OC(=O)CCc3ccccc3)C(=O)C2=CO1 (stereo unspecified)	.	.	-2%	-4%	.
CCOC(=O)Cc1csc(NC(=S)NC(=O)c2ccc([N+](=O)[O-])cc2)n1	3	3%	10µM*	?	-2
COc1ccc(-n2c(=O)c(-c3ccc(Cl)cc3)nc3cnc(N(C)C)nc32)cc1	.	.	15%	5%	.
Cc1ccc(Nc2nc(N)c3ccccc3n2)cc1Cl	-3	7.9µM*	17%[1.91 µM]	-24%	7
COc1ccccc1NC(=S)N(CCN1CCCCCC1)Cc1cccs1	4	-5%	14µM*	-15%[10 µM]	8
Cc1cc(C)nc(NC(=S)NC(=O)c2ccccc2)n1	8	-1%	?	?	-1

Screening results as filed in PubChem BioAssay.
